Not all results are given here.
aSyn UTR act: Activators via SNCA 5'UTR binding, MLPCN; alpha-synuclein 5'UTR reporter, activators screen; activity score, % (tested at 7.5 µM), hits read low; 300,000 tested, 7.1% active; AID 1814, 2009; in the data active = activity score below about -60%
* marks the source's active call; other numbers are inactive results.

SMILES	aSyn UTR act
Cc1ccc(NC(=O)CCSc2ccccn2)cc1	-145*
COc1cccc(OCCOc2ccccc2[N+](=O)[O-])c1	-155*
O=C(CC(Nc1ccc(F)cc1)C(=O)O)c1ccccc1 (stereo not drawn)	-171*
COc1ccc2oc(=O)c(C(=O)NC3CCCCCC3)cc2c1	-174*
O=C(Nc1ccc(N2CCOCC2)nc1)c1cccs1	-104*
Brc1ccc2c(c1)OCCOCCOc1cc(Br)ccc1OCCOCCOCCO2	73
O=C(Cc1c[nH]c2ccccc12)NCc1cccs1	-63*
C/C(=N\NC(=O)c1sccc1C)c1cccnc1	-200*
O=C(NCCc1ccccc1)c1cccnc1	-99*
CC1CCC(NC(=O)c2cccc(S(=O)(=O)N3CCN(c4ccc(F)cc4)CC3)c2)CC1 (stereo not drawn)	-72*
CCN(CC)S(=O)(=O)c1ccc(N2CCOCC2)c(NC(=O)c2cc(-c3ccccn3)nc3ccccc23)c1	88
COc1ccc(Nc2oc(COc3ccc(C)cc3)nc2C#N)cc1	68
Cc1ccc(-c2cn3nc(C)c(C)nc3n2)cc1	73
O=C(Nc1cccc2ccccc12)/C(Cl)=C/c1ccccc1	-81*
CCN=c1scc(-c2ccco2)n1/N=C/c1ccc(O)cc1	-173*
O=C(NCC1CCCO1)c1cc2c(s1)CCC2 (stereo not drawn)	-122*
CCSc1ncc(/C=N/Nc2ccc(Cl)cc2)n1C	-181*
Cc1ccc2oc(-c3ccco3)cc(=O)c2c1	-171*
Cc1ccc(NC(=O)c2ccc(CSc3ccccn3)cc2)cc1	-93*
CCn1nc(C(=O)Nc2ccc(C)c(C)c2)c(Cl)c1Cl	-91*
Cc1c(C(=O)NCCc2ccccc2)oc2ccccc12	-69*
CCc1ccc(C(=O)CCC2CCCCC2=O)cc1 (stereo not drawn)	-130*
Cc1cc2cc(NC(=O)c3ccco3)ccc2[nH]1	-141*
O=C(Nc1ccccc1)Nc1nnc(-c2ccccc2)o1	-63*
O=C(Nc1cccc(-c2nc3ccccc3s2)c1)c1cccs1	-63*
SMILES	aSyn UTR act
O=C(COc1ccc(Br)cc1Cl)c1ccc[nH]1	-69*
Cc1ccc(C(=O)NCc2ccc3c(c2)CCO3)cc1C	-96*
O=[N+]([O-])c1ccc(/C=C2\CCC(C3=CCCC3)=C2N2CCOCC2)cc1	-74*
COc1ccc(/C=C2\CCC/C(=C\C=N\N(C)C)C2=O)cc1	-427*
COc1cc(NC(C)=O)ccc1NC(=O)c1cc2ccccc2o1	-83*
COc1ccc(-c2csc(-c3ccc(C(=O)O)cc3)n2)cc1	-160*
CCCc1cc(=O)n2[nH]c(-c3ccc(Cl)cc3)cc2n1	-141*
Cc1[nH]n(-c2cccc(Cl)c2)c(=O)c1C=NCc1ccco1	-134*
Cc1ccnc(Nc2nc(-c3ccc(O)c(O)c3)cs2)c1	-148*
Cc1ccc(N/C=C(/C#N)c2ccsc2)cc1C	-172*
O=C(C[n+]1cc(-c2ccc(F)cc2)n2c1CCC2)c1cccs1	-144*
CCc1cc2c(=O)n(C(C)C(=O)OC3CCCCC3)cnc2s1 (stereo not drawn)	-137*
Cc1nn(C)c(Sc2ccccn2)c1[N+](=O)[O-]	-87*
CCOC(=O)C1CCCCN1C(=O)CCc1nnc(-c2ccc3c(c2)OCO3)o1 (stereo not drawn)	-65*
COC(=O)c1ccc2c(c1)C(=O)/C(=C/c1ccc(O)cc1)O2	-118*
Fc1ccc(-c2cnn3c(-c4ccncc4)ccnc23)cc1	-69*
COc1ccc2[nH]c3nc(SC(C)C)nnc3c2c1	58
CCCNC(=O)c1ccc(N2CCC3(CC2)CC(c2ccccc2)=NO3)c(NC(=O)c2ccccc2)c1	59
O=C(COc1ccccc1C(=O)c1cnn(-c2ccccc2)c1)Nc1ccccc1	-73*
O=C(Nc1ccc(NC(=O)c2cccnc2Cl)cc1)c1cccc(Cl)c1	-102*
CCCCc1nnc(NC(=O)C2=COCCO2)s1	-64*
O=C(Nc1ccc(-c2nc3cccnc3s2)cc1)c1ccc(Br)o1	-159*
N#C/C(=N\Nc1ccc(Cl)c(Cl)c1)C(=O)C1CC1	-97*
COc1ncccc1-c1nnn(-c2ccc(F)cc2)n1	-97*
COc1ccccc1C(=O)Nc1nsc(-c2ccccc2)n1	-152*
SMILES	aSyn UTR act
Cn1c(CNc2ccccc2O)nc2ccccc21	-154*
C/C(=N\NC(=O)c1ccccc1)c1ccccc1F	-88*
CNC(=S)Nc1cccc(C(=O)OC)c1	-91*
O=C(N/N=C1/CC2C=CCC12)c1ccco1 (stereo not drawn)	-66*
CC(=O)Nc1ccc(N=C(C2=C(O)c3ccccc3C2=O)c2ccccc2)cc1	-64*
Cc1cc(C(=O)Nc2sc3c(c2C#N)CCCCC3)cs1	-94*
COc1ccc(O)c(-c2cc(-c3cccs3)[nH]n2)c1	-125*
O=C(Nc1ccc(C2SCCS2)cc1)c1ccccc1	-88*
O=c1c2ccccc2oc2cc(-c3ccc4[nH]ccc4c3)ccc12	-97*
Cc1ccc2nc(Cc3ccc(N)cc3)[nH]c2c1	-90*
COc1cccc(COc2ccc3c(C)c(Cc4ccccc4)c(=O)oc3c2)c1	-67*
COc1ccc(Oc2nnnn2-c2ccccc2)cc1	-87*
COc1ccc(-c2cc(C(=O)N3CCOCC3)no2)cc1	73
O=c1c2sccc2nc(SCc2cc(=O)n3cc(Br)ccc3n2)n1Cc1ccccn1	-90*
CCN(CC)c1ccc(/C=N/NC(=O)C2CC2)cc1	-62*
CCCc1cc(=O)n2c([nH]c3ccccc32)c1C#N	-70*
O=C(NCc1ccco1)/C(=C/c1ccc(C(F)(F)F)cc1)c1nc2ccccc2[nH]1	-94*
Cc1cc(N=NC(=O)c2ccccc2O)c2ccccc2c1O	-123*
Cc1ccccc1OCC(=O)Nc1cccc(N(C)S(C)(=O)=O)c1	-62*
O=C(Nc1ccc2nc(-c3cccs3)[nH]c2c1)c1ccco1	-183*
CC(=O)Nc1cccc(C(=O)/C=C/c2ccc(F)cc2)c1	-103*
CCC(=O)Nc1nc2cc(OC)ccc2s1	-107*
COc1ccc(-c2noc(CCc3ccccc3)n2)cc1	-148*
CCOC(=O)C1(Cc2cccc(OC)c2)CCCN(C(=O)c2cc(C)[nH]n2)C1 (stereo not drawn)	-130*
Cc1c(C(=O)NCC(C)C)sc2nc(-c3ccc(F)cc3)cn12	-128*
SMILES	aSyn UTR act
O=C(/C=C/c1ccco1)Nc1cccnc1Cl	-130*
Cc1nc2cc(NC(=O)N3CCC(c4ccccc4)C3)ccc2n1C (stereo not drawn)	-104*
Brc1ccc(-c2cnc(-c3cccs3)o2)cc1	-171*
CC1(C)CCC(=O)N2CC[C@H]3C[C@H](OC(=O)Nc4ccc(Br)cc4)C[C@@H]1[C@H]32	-68*
c1ccc(Cn2nnc(-c3ccccc3)n2)cc1	-62*
CCc1c(C)c(C#N)c2nc3ccccc3n2c1Cl	105
Fc1ccc(-c2nnc(-c3ccc(Cl)cc3)o2)cc1	-194*
C/C(=N\Nc1nc(C)cc(-c2ccccc2)n1)c1cccc(N)c1	-64*
COc1cccc(/C=N/NC(=O)c2[nH]nc3c2CCc2ccccc2-3)c1	-69*
